Rows were chosen to be rich in hits. Some 1.3% of all compounds tested hit in one or more screens of this group.
PriA SSB inh: inhibitors of Klebsiella pneumoniae PriA binding to SSB C-terminal tail, primary screen, biochemical, AlphaScreen; PriA–SSB C-terminal tail interaction (Klebsiella pneumoniae); AlphaScreen SSBct-PriA binding, biotinylated peptide; inhibition, % at 33 µM; 0.6% of 430,000 active; AID 1272365, 2023; in the data active means inhibition mostly above about 37%, no sharp cut-off; inactive means mostly below about 20%;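 further: plate controls were negative control peptide for no effect and reference peptide for full effect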
CCHFV vOTU inh: CCHFV vOTU protease inhibitors, primary screen, biochemical, Pep-AMC substrate, fluorescence. 0.55% of 370,000 active. inhibition, % at 11.5 µM. Crimean-Congo hemorrhagic fever virus L polyprotein viral ovarian tumor (vOTU) protease …. AID 651958, 2012; in the data active means inhibition above about 30%; further: 0% = vehicle wells with enzyme and 100% = no enzyme wells
Vc quorum ag: inducers of Vibrio cholerae quorum light production without autoinducers, primary screen, BH1578 luxS cqsA deficient, single point; V. cholerae BH1578 lux reporter, luminescence, 6 h; activation, % at 18.7 µM; 0.16% of 350,000 active; AID 588436, 2011; in the data active means activation mostly above about 9.7%, no sharp cut-off
DUSP3 inh: VHR1 phosphatase inhibitors, primary screen, biochemical, absorbance, uHTS | Dual specificity protein phosphatase 3 (Homo sapiens), P51452 | recombinant VHR phosphatase, pNPP absorbance | inhibition, % at 13.3 µM | 0.52% of 290,000 active | AID 1654, 2009; in the data active means inhibition above about 50%
TcdB GH inh: TcdB glycohydrolase inhibitors, primary screen, biochemical, single point, plate reader; TcdB glycohydrolase enzymatic assay; 0.24% of 350,000 active; inhibition, % at 9.99 µM; in the data active means inhibition above about 10%
3CLpro inhibitor: SARS-CoV 3CLpro protease inhibitors, primary screen, biochemical, quenched FRET; Replicase polyprotein 1ab (Severe acute respiratory syndrome coronavirus), P0C6X7; recombinant SARS-CoV 3CLpro, quenched FRET peptide cleavage; inhibition, % at 6 µM; 0.14% of 290,000 active; in the data active means inhibition above about 12%
* = called active by the depositor; i = inactive; . = not tested or not shown; ! = a repeat was not active.

SMILES	PriA SSB inh	CCHFV vOTU inh	Vc quorum ag	DUSP3 inh	TcdB GH inh	3CLpro inhibitor
Cc1ccc(NS(=O)(=O)c2ccc(/C=C/C(=O)O)cc2)cc1Cl	-1	-8	0	-10	-2	-2
COc1cc(/C=C/C(=O)N2C(=O)c3cccc(N)c3C2=O)cc(OC)c1OC	-23	-2	-1	55*	0	7
O=C(NC1(C(=O)NC2CCCCC2)CCCCC1)c1ccc2c(c1)OCO2	-2	1	.	52*	.	2
CCOc1ccc(NC(=S)NN(C)C(=S)Nc2ccc(OCC)cc2)cc1	40*	10	10	30	.	2
COc1cccc(NC(=O)CSc2ncc(S(=O)(=O)c3cccc(C(F)(F)F)c3)c(=O)[nH]2)c1	4	.	.	.	.	.
COCCN1CCCc2ccc(NS(=O)(=O)c3ccc4c(c3)CCCC4)cc21	45*	.	.	.	.	.
NC(=O)CN1C(=O)C(O)(CC(=O)c2ccccc2O)c2ccccc21 (stereo not drawn)	-5	-2	0	12	0	16*
COC(=O)N1CCC(CNC(=O)c2cccc3ccccc23)CC1	-11	.	.	.	.	.
CCCc1sc(N/N=C/c2ccccn2)nc1-c1ccc(F)cc1	.	.	i	-5	.	-6
COc1ccc(CNC(=O)C2CCN(C(=O)[C@@H](CC(C)C)NC(=O)OC(C)(C)C)CC2)cc1	.	-4	17*	29	.	-3
COc1ccc(C2NC(=O)c3ccccc3O2)cc1OC (stereo not drawn)	-6	-6	-5	0	.	-8
CC(=O)c1ccc(C(=O)N(CCn2cccn2)c2nc3c(C)cc(C)cc3s2)cc1	-5	.	.	.	.	.
CCCN1CCCc2cc(CCNC(=O)COc3ccccc3F)ccc21	83*	.	.	.	.	.
CC(C)c1ccc(NC(=O)c2sccc2S(=O)(=O)N2CCN(c3ccccc3)CC2)cc1	-1	.	.	.	.	.
CCOC(=O)c1c(-c2ccc(Cl)cc2)csc1NC(=O)c1cccs1	-17	.	.	.	.	.
CCOC(=O)C1CCN(Cc2ccc(O)c3ncccc23)CC1	94*	-4	2	23	.	-7
Cn1ncc(Cl)c1C(=O)N/N=C/c1cccc(OC2CSC2)c1	.	-4	0	6	23*	3
COc1ccc(CCC(=O)NCCN2CCN(c3ccc(OC)cc3)CC2)cc1	-2	.	.	.	.	.
O=C(CN1C(=O)c2cccc3cccc(c23)C1=O)Nc1ccc2c(c1)OCO2	-2	.	.	.	.	.
Oc1[nH]c2ccccc2c1N=Nc1ccccn1	-4	-4	.	.	0	.
O=c1oc(-c2ccccc2)nc2c1C1(CCCCC1)Cc1ccccc1-2	-6	5	0	28	.	0
CCCN1CCCc2cc(CCNC(=O)c3cccs3)ccc21	63*	.	.	.	.	.
O=[N+]([O-])c1ccc(O)c(C=NNC2=NS(=O)(=O)c3ccccc32)c1	51*	.	.	.	.	.
CC(C)(C)C(=O)C1=C(O)C(=O)N(c2ccccc2)C1c1ccccc1 (stereo not drawn)	-20	-1	-1	4	22*	1
Cc1cc(-c2ccc(S(=O)(=O)NCc3ccc(F)cc3)cc2)on1	-3	4	-3	8	-1	-3
SMILES	PriA SSB inh	CCHFV vOTU inh	Vc quorum ag	DUSP3 inh	TcdB GH inh	3CLpro inhibitor
Cc1ccc(NC(=S)N2CCC(NC(=O)c3cccc(F)c3)CC2)cc1	15	5	0	55*	1	2
S=C(NCCCN1CCOCC1)Nc1ccc(Cl)cc1Cl	2	-13	0	55*	2	3
Cc1nc(SCC(=O)c2cccs2)c2oc3ccccc3c2n1	-8	6	.	56*	.	4
CCn1cc(/C=c2/sc3n(c2=O)C2c4ccccc4OC(C)(N=3)C2C(=O)OC)c(C)n1 (stereo not drawn)	.	-2	i	53*	1	5
Cc1cc(NC(=O)CN2C(=O)NC3(CCC(C)CC3)C2=O)no1 (stereo not drawn)	-10	-9	i	51*	.	1
N#Cc1ccccc1NC(=O)CSc1nccn1-c1ccc(C(=O)NCc2ccccc2F)cc1	35*	.	.	.	.	.
Cc1ccnc(Nc2nc(-c3ccccn3)cs2)c1	147*	.	.	.	.	.
Cn1ccnc1S(=O)(=O)C1CCN(C(=O)c2cc(-c3ccc(F)cc3)c[nH]2)CC1	-21	.	.	.	.	.
c1ccc(-c2ccc3c(c2)NCCN3)cc1	-9	-26	-10	52*	0	0
NS(=O)(=O)c1ccc(NC(=S)NC2CCCCC2)cc1	-3	8	0	.	0	-1
O=c1c(SCc2cccc([N+](=O)[O-])c2)nccn1-c1ccc(F)cc1	40*	.	.	.	.	.
O=C(NCC(c1cccs1)N1CCOCC1)c1ccccc1NS(=O)(=O)c1cccc([N+](=O)[O-])c1 (stereo not drawn)	6	-9	-1	56*	-2	5
CCc1nnc(SCC(=O)Nc2ccc(OC(F)(F)F)cc2)n1-n1cccc1	-17	.	.	.	.	.
O=C1C2N=NN(c3ccccc3)C2C(=O)N1c1cccc(Cl)c1 (stereo not drawn)	-1	.	.	.	.	.
O=C(c1ccco1)[C@@H]1[C@@H]2C(=O)N(c3ccc(F)cc3)C(=O)[C@@H]2[C@H]2C=Cc3ccccc3N21	4	14	i	8	0	-2
Cc1n[nH]c(=O)nc1Nc1ccc(O)cc1	-8	-1	i	26	21*	-2
CCOc1ccc(S(=O)(=O)N2CCC(c3ccc4c(c3)OCO4)C2)cc1F (stereo not drawn)	-14	.	.	.	.	.
Cc1nnc(NN=Cc2ccc(-c3ccccc3[N+](=O)[O-])o2)n1N	0	.	.	.	.	.
COc1ccc(C(=O)NN/C=C/C(=O)c2ccc(Br)cc2)cc1	.	13	i	.	0	.
COc1ccc(NC(=O)CSc2ccc(F)cc2)c([N+](=O)[O-])c1	65*	.	.	.	.	.
c1ccc(-c2nnc(-c3ccccn3)nc2NC2CCCCC2)cc1	101*	18	i	19	2	6
Cc1cc(=O)oc2cc(OCC(=O)NCCN3CCOCC3)ccc12	-14	-2	5	12	1	0
COc1ccc(C(=O)N(C)Cc2ccc(C)o2)cc1OC1CCN(C(C)C)CC1	-6	8	0	49	0	0
CCN(CC(=O)Nc1ccc(NC(C)=O)cc1)C(=O)/C=C/c1ccccc1	-5	-3	-4	.	0	.
Cc1cc(C)c(S(=O)(=O)Nc2nnc(C)s2)c(C)c1	-5	4	i	6	.	2
CCCn1nnnc1NCc1cccc(OC)c1	-32	-2	1	25	2	2
CCN(CC)CCOC(=O)c1ccc(NC(=O)CCCCCN2C(=O)S/C(=C/c3ccc(OC)cc3)C2=S)cc1	28	.	.	.	.	.
CC/C(=N\NC(=O)CNC(=O)/C=C/c1ccco1)c1ccccc1	.	3	17*	21	.	-6

Assay outcomes: PubChem BioAssay, several laboratories
